In all, about 330,000 compounds went through this assay and about 1,000 (0.3%) were called active. Another 3% or so got no clear call; they are omitted. The full list was thinned out, with actives kept by preference. Unmarked numbers belong to inactive results. Calls follow the shape of the dose curve; as a rule, active = well fitted inhibition curve with a large enough effect; inconclusive = small, poorly fitted or top-dose-only effect; inactive = no such curve, though single readings can be large or run the other way; tested in mouse RAW 264.7 cells.
assay: qHTS for Inhibitors of Cell Surface uPA Generation; settings: cell surface uPA generation assay; series mostly up to 38.3 µM; activity change, negative = inhibition: at the top concentration; also: nearly all actives have a fitted effect of over 55% in size
Procedure, shortened: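 RAW 264.7, 4000 cells/well, o/n 37 C; cpd 1:5 dilution, up to 38.3 uM final; 24 h 37 C/5% CO2 with reagent; ATP-Lite lum. High ATP = LF entry blocked.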
% is scaled to controls: 0 for no effect and ±100 for the full control effect; potency is read from the fitted curve at half-maximal effect.

SMILES | activity change, negative = inhibition [%] | Potency
C=CCNc1cnn(-c2ccc(C)cc2)c(=O)c1Cl | -4 | 
O=C(/C=C\c1ccc2c(c1)OCO2)NC1(C(=O)Nc2ccc3c(c2)OCCO3)CCCCC1 | 11.7 | 
CCCC(O)(c1ccccc1)C(c1ccccc1)c1ccccn1 (stereo not given) | 0.751 | 
O=C(NCC1(N2CCCCC2)CCCCC1)c1cccc(S(=O)(=O)Nc2ccccc2Cl)c1 | 0.0097 | 
CC1CN(Cc2ccccc2)C(=S)NC1=O (stereo not given) | 1.89 | 
CCN1/C(=C\c2ccc3ccccc3[n+]2CC)Sc2cc(C)ccc21 |  | 3.55 µM (active)
COc1ccc(-c2ccc(OC(=O)NC3CCS(=O)(=O)C3)cc2)cc1 (stereo not given) |  | 10 µM (active)
CCOc1ccc(/C=C(/C#N)c2nnc(N3CCOCC3)n2-c2ccccc2)cc1OC | -3.57 | 
O=C(Nc1ncccc1O)c1ccc(S(=O)(=O)N2CCCC2)cc1 |  | 7.94 µM (active)
CC(=O)OCC(=O)C1(O)CCC2C3CC(C)C4=CC(=O)CCC4(C)C3C(O)CC21C (stereo not given) | -5.75 | 
Cc1ccc(OCCNC(=O)c2cccc(S(=O)(=O)N3CCN(Cc4ccccc4)CC3)c2)cc1 | 0.842 | 
O=C(CNC(=O)[C@@H]1Cc2ccccc2CN1)NC1CCCCC1 | -5.14 | 
CCOc1cccc(SCc2noc(C(=O)NC(C)C)c2C(=O)O)c1 | -8.82 | 
COc1ccc(-c2ccc3c(c2)[C@@H]2C[C@H](N(C)S(=O)(=O)c4ccccc4)[C@H]([C@H](C)O)C(=O)N2CC3)cc1 | -19.2 | 
O=C(N/N=C/c1ccccn1)c1ccc(S(=O)(=O)N2CCCCCC2)cc1 | 5.59 | 
Cc1cccc(NC(=S)N2CCC(C(=O)c3ccc(F)cc3)CC2)c1 | -2.65 | 
Cc1ccc(S(=O)(=O)N2CCC(C(=O)N3CCCCCCC3)CC2)cc1 | 2.24 | 
COc1cc(C2c3cc4c(cc3C(O)C3COC(=O)C23)OCO4)cc(OC)c1OC (stereo not given) | -8.49 | 
CCCN(CCC)S(=O)(=O)c1cc2c(cc1Br)CCN2C(=O)CC | 6.75 | 
c1ccc2c(c1)OC1OC2Oc2ccccc21 | 12.3 | 
COc1ccc(C(=O)NC2=NCCS2)c(OC)c1 | -9.96 | 
COc1ccc(C(=O)Nc2cccc(NC(=O)c3ccc(OC)cc3OC)n2)c(OC)c1 | 10.8 | 
COC(=O)CNC(=O)c1cc(-c2ccncc2)nc2ccccc12 | -0.0987 | 
COc1cc(C)cc(CN2CCC(Cc3ccccc3)CC2)c1O | -15.2 | 
O=C1/C(=C\c2ccc(O)cc2)CCC1CNc1ccc(Cl)cc1 (stereo not given) | -11.8 | 
COc1ccc(OC)c(/C=C/C(=O)OCC(=O)Nc2ccc3c(c2)OCCO3)c1 | -8.9 | 
NC(=S)NN=C1CCCC(C(F)(F)F)C1 (stereo not given) | -2.84 | 

SMILES | activity change, negative = inhibition [%] | Potency
O=C(Nc1ccc(S(=O)(=O)Nc2nccs2)cc1)c1cc(-c2ccncc2)nc2ccccc12 | 1.2 | 
CC1CCN(c2ccc(C(=O)NCc3ccc4c(c3)OCO4)cc2[N+](=O)[O-])CC1 | 1.21 | 
NN=C(NN=Cc1ccccc1)c1ccccc1 | -1.74 | 
O=C(NCc1ccc2c(c1)OCO2)c1cc([N+](=O)[O-])ccc1N1CCOCC1 |  | 2.82 µM (active)
O=C(NCCCn1ccnc1)c1cc(-c2ccccc2)on1 |  | 5.62 µM (active)
CCCCOc1ccc(CSC(=N)N)cc1[N+](=O)[O-] | -16.7 | 
Cc1cn(C2CC(O)C(CO)O2)c(=O)n(CCCc2ccccc2)c1=O (stereo not given) | -2.05 | 
CC(C)Cn1cnc2c(SCc3ccc(Cl)cc3)nc(N)nc21 | 2.74 | 
O=C1CC(N2CCN(C(c3ccccc3)c3ccccc3)CC2)C(=O)N1 (stereo not given) | -0.34 | 
O=C1C[C@@H]2c3c(cccc3CN1Cc1ccccc1)C[C@@H](O)[C@H]2O | 4.62 | 
Cc1c[n+]([O-])ccc1[N+](=O)[O-] | -3.23 | 
Cn1c(CCN2CCCCCC2)nc2cc(NC(=O)Nc3ccccc3)ccc21 | -5.98 | 
OCC(O)C1OCOC(C(O)CO)C1O (stereo not given) | 9.73 | 
O=C(Nc1ccn(CCCNCc2ccc3[nH]ccc3c2)c(=O)n1)OCc1ccccc1 | 13.4 | 
O=C(NCCCN1CCOCC1)c1ccc2c(c1)N(Cc1cccc(F)c1)C(=O)c1ccccc1S2 | 0.696 | 
Cn1cc(C2OC(=O)c3ccccc32)c2ccccc21 (stereo not given) | -8.76 | 
COc1cccc(CNC(=O)c2nnn(CC(=O)Nc3cc(C)ccc3C)c2N)c1 | -1.4 | 
COc1ccc(NC(=S)NC2CCS(=O)(=O)C2)cc1 (stereo not given) | 13.3 | 
CCc1nc(Nc2ccc(NC(C)=O)cc2)c2oc3ccccc3c2n1 | 8.93 | 
CC(C)(C)S(=O)(=O)N1Cc2cc(CO)cc(CCO)c2[C@H]1CCO | 2.5 | 
Cc1c(/C=N\NC(=O)c2cc3ccccc3o2)c2ccccc2n1C |  | 3.55 µM (active)
C=CCCC(=O)N1C[C@H]2CON(C)[C@H]2C[C@H]1c1cccc(Nc2ccccc2)c1 | 15.4 | 
O=C(NN=CC=Cc1ccccc1)C(O)C(O)C(=O)NN=CC=Cc1ccccc1 (stereo not given) | 4.29 | 
O=C(Nc1ncccc1O)c1ccc(S(=O)(=O)N2CCCCCC2)cc1 | 0.388 | 
CC(C)(C)OC(=O)N1CCC(C(=O)Nc2cccc(C(=O)NCCc3ccccc3)c2)CC1 | 21 | 
CCc1c(Nc2ccccc2Cl)nc(N)[nH]c1=O | -10.9 | 
Cc1csc(NC(=O)c2ccc(C)s2)n1 | -4.48 | 

SMILES | activity change, negative = inhibition [%] | Potency
CCOc1ccccc1N1CCN(C(=O)c2ccc3[nH]c(C)c(C)c3c2)CC1 |  | 2.51 µM (active)
CC(C)(C)OC(=O)NNc1c2ccccc2nc2ccccc12 | -8.44 | 
CCOC(=O)c1c(C)[nH]c2c1-c1ccccc1C(=O)C2=O |  | 5.62 µM (active)
O=C(Cn1cnc2c(OCc3ccccc3)ncnc21)NCc1nc2ccccc2[nH]1 | 20.3 | 
Cc1ccc(-c2cn3cc(C)ccc3n2)cc1 | -13 | 
O=C(Cc1ccc(S(=O)(=O)N2CCOCC2)s1)Nc1ccc(Br)c(C(F)(F)F)c1 | -17.8 | 
Cc1cc(NC(=O)C(C)SCC(=O)Nc2cccc(S(=O)(=O)N3CCCCCC3)c2)no1 (stereo not given) | -16.5 | 
COc1cccc(/C=N/Nc2ccc(S(=O)(=O)Nc3ccccc3C(=O)O)cc2[N+](=O)[O-])c1O | 0.183 | 
O=C(Nc1ccccc1)Oc1cccc2cccnc12 | -8.43 | 
COc1ccc(CC2c3cc(OC)c(OC)cc3CC[N+]2(C)CCC(=O)OCCCCCOC(=O)CC[N+]2(C)CCc3cc(OC)c(OC)cc3C2Cc2ccc(OC)c(OC)c2)cc1OC (stereo not given) |  | 10 µM (active)
Cc1cccc(-n2ncc(Cl)c(Cl)c2=O)c1 |  | 10 µM (active)
COc1cc(/C=N/N=C(\N)c2nonc2N)cc(OC)c1OC | 2.87 | 
COc1ccc(C(=O)O/N=C(\N)c2ccccn2)cc1[N+](=O)[O-] | -7.26 | 
O=C(CCNC(=O)c1ccc(Cl)cc1)NC1CCCc2ccccc21 (stereo not given) |  | 5.62 µM (active)
COc1cc(CN2CCC(C(N)=O)CC2)ccc1OCc1ccccc1 | -0.173 | 
CC(NC(=O)CCC(=O)N1CCN(S(=O)(=O)c2ccc(Cl)cc2)CC1)c1ccccc1 (stereo not given) | -7.34 | 
COc1ccc(-c2cc3ncccc3cn2)cc1 |  | 10 µM (active)
COc1ccc(N=C2C=CC(=O)O2)cc1 | -4.89 | 
Cc1ccc2c(c1)C1CN(C)CCC1N2S(=O)(=O)c1cccc(F)c1 (stereo not given) | -0.281 | 
Cc1oc2c(c1C(=O)N1CCOCC1)C(=O)c1ccccc1C2=O |  | 2.51 µM (active)
COc1ccc(C(=O)Nc2nncs2)c(OC)c1 |  | 11.2 µM (active)
Cc1[nH]c2ccc(C(=O)N3CCN(C)CC3)cc2c1C | -8.89 | 
CNN/C(N=Cc1ccc([N+](=O)[O-])s1)=N\S(=O)(=O)c1cc(C)c(Cl)cc1SCc1ccccc1 | -1.55 | 
Nc1ccc2[nH]c(=S)sc2c1 | 0.0587 | 
NC(=O)Nc1ccc(C(=O)OCC(=O)NC2CCCc3ccccc32)cc1 (stereo not given) | 2.72 | 
CC(C=Cc1ccccc1)=NNS(=O)(=O)c1ccc([N+](=O)[O-])cc1 | -8.61 | 
O=S1(=O)CSCS(=O)(=O)C1 | 2.84 | 

SMILES | activity change, negative = inhibition [%] | Potency
Cc1ccc(C(=O)O/N=C(\N)c2ccccn2)cc1Cl |  | 8.91 µM (active)
CCCCCCCCNS(=O)(=O)CCNC1CCCCC1 | 6.43 | 
COc1cccc2c1C(=O)c1c(O)c3c(c(O)c1C2=O)CC(O)(C(C)=NNC(=O)c1ccc(Cl)c(Cl)c1)CC3OC1CC(N)C(O)C(C)O1 (stereo not given) | -16.6 | 
CN1CCN(CCCNC(=O)c2ccc(/C=C3\Oc4ccccc4N(Cc4ccc(Cl)cc4)C3=O)cc2)CC1 | -12.9 | 
c1ccc(CCc2ccccn2)cc1 | 3.66 | 
O=C(NCCCn1ccnc1)c1ccccc1F | 1.64 | 
COc1ccc(CNCCCn2cnc3c(OCc4ccccc4)ncnc32)cc1 | -11.6 | 
Cc1cccc(N2C(=O)c3cccnc3C2=O)c1 | 1.6 | 
CC(=O)Nc1ccc(C(=O)Nc2cc(S(=O)(=O)N3CCOCC3)ccc2N2CCOCC2)cc1 | -3.85 | 
O=S(=O)(Cc1ccc(Cl)cc1Cl)c1ccc(Cl)cc1 | -13.8 | 
Cc1ccc2c(c1)C1CN(C)CCC1N2C(=S)Nc1ccc(OC(F)F)cc1 (stereo not given) | -0.804 | 
CCc1ccc(C(=O)C(C)OC(=O)CN2C(=O)NC3(CCCC3)C2=O)cc1 (stereo not given) | -1.56 | 
O=C(NCCCn1ccnc1)c1cc(Br)c(Br)s1 | 5.42 | 
CSCCC(NC(=O)COc1ccccc1)C(=O)OCc1ccc(Cl)cc1 (stereo not given) | 1.9 | 
COc1cccc(/C=N/Nc2ccc(Cl)nn2)c1 | 5.63 | 
Nc1c(C(=O)NCc2ccccc2)nnn1Cc1cccc(Cl)c1 |  | 11.2 µM (active)
OCCCNc1nccc(-c2cc(Nc3cccc(Cl)c3)ncn2)n1 |  | 1.58 µM (active)
O=[N+]([O-])c1ccc(NS(=O)(=O)c2ccccc2)c(Cl)c1 | -0.654 | 
CC(Nc1ccc([N+](=O)[O-])cc1[N+](=O)[O-])c1ccccc1 (stereo not given) | 6.84 | 
Cc1ccc(S(=O)(=O)CCC(=O)OCC(=O)N(C)Cc2ccccc2)cc1 | 4.47 | 
CSCCC(NC(=O)COc1ccccc1)C(=O)N1CCN(c2cccc(C(F)(F)F)c2)CC1 (stereo not given) | -9.29 | 
NC(=O)c1ncn([C@@H]2O[C@H](CNCc3cnc(N4CCOCC4)s3)[C@@H](O)[C@H]2O)n1 | 3.82 | 
CC(C)[C@@H](C(=O)OCC(=O)c1ccc2c(c1)NC(=O)CO2)N1C(=O)c2ccccc2C1=O | 0.762 | 
Cc1ccc(-c2cn3cc([N+](=O)[O-])ccc3n2)cc1 | -15 | 

From PubChem BioAssay AID540303 (National Center for Advancing Translational Sciences (NCATS), 2011)
